In the library only some 2.3% were active in any assay of this set; here they are far more common.
M1 PAM: positive allosteric modulators of human M1 muscarinic receptor. P11229. CHO-K1 hM1, Fluo-8 calcium fluorescence, ACh EC20; 0% = ACh EC20, 100% = maximal ACh. activation, % at 3 µM. 360,000 compounds, 0.088% hits. AID 588819; in the data active means activation above about 19%, passing the limit was not always enough
Target sequence (P11229 whole entry, looked up): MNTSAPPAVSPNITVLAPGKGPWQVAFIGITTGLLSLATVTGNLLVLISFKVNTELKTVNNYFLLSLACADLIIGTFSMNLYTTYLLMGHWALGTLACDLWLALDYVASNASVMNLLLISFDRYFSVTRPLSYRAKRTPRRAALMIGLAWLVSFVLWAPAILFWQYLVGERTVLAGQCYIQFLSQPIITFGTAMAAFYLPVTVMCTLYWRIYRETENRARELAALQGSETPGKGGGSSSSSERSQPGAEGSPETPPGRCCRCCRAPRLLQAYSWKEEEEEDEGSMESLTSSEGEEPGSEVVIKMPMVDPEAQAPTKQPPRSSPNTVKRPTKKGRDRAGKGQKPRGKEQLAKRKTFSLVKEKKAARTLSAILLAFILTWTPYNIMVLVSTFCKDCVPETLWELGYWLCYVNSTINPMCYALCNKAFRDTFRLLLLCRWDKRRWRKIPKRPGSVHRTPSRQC
M1 ag: activates human CHRM1 receptor; 360,000 compounds, 0.33% hits; activation, % at 3 µM; CHO-K1 hM1, Fluo-8 calcium fluorescence, agonist mode; 0% DMSO, 100% acetylcholine EC100; P11229; AID 588814;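 active means activation above the run's mean compound activation plus 3 SD, cut at about 16% in these data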;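 further: peak over basal fluorescence ratio within a 140 s kinetic read after compound addition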
CHO-K1 Ca PAM: nonselective activator or artifact in parental CHO-K1 calcium assay; 360,000 compounds, 0.02% hits; activation, % at 3 µM; AID 602247; ATP EC20, Fluo-8 calcium fluorescence; 0% at ATP EC20, 100% at ATP max;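 active means activation above the run cutoff, the mean activation of all test compounds plus 3 SD, cut at about 40% in these data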;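 further: peak over basal fluorescence ratio in a 140 s read after ATP addition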
CHO-K1 Ca ag: counter-screen for M1 agonists: effect in parental CHO-K1 cells. Fluo-8 calcium fluorescence; scaled to maximal ATP response, vehicle zero. activation, % at 3 µM. 360,000 compounds, 0.48% hits; in the data active means activation above about 15%;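 further: untransfected CHO-K1 host cells lacking M1 receptor as counterscreen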
CHO-K1 Ca antag: M1 antagonist counterscreen hit in parental CHO-K1 cells | 360,000 compounds, 0.6% hits | inhibition, % at 3 µM | ATP-induced calcium, Fluo-8 fluorescence;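 active means inhibition above a per-plate cutoff, the plate's mean sample inhibition plus 3 SD, cut at about 24% in these data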;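 further: 0% = DMSO plus EC80 ATP and 100% = DMSO alone without ATP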
CHRM1 antagonist: human CHRM1 antagonism. P11229. CHO-K1 hM1, Fluo-8 calcium fluorescence, ACh EC80 antagonist. inhibition, % at 3 µM. 360,000 compounds, 1.3% hits;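 active means percent inhibition above its own plate's cutoff, namely the mean of that plate's compound wells plus 3 SD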;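 further: peak over basal fluorescence ratio during 140 s after agonist addition; 0% = ACh EC80 plus DMSO and 100% = DMSO alone without agonist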
* = called active by the depositor; ! = a repeat was not active.

SMILES	M1 PAM	M1 ag	CHO-K1 Ca PAM	CHO-K1 Ca ag	CHO-K1 Ca antag	CHRM1 antagonist
CC(C)CCOc1cccc(OCC(=O)Nc2ccncc2)c1	-14	0	-15	14	28*	26
CCOc1cc(/C=N/n2cnnc2)ccc1OC(=O)c1cccc([N+](=O)[O-])c1	-6	-1	-9	1	31*	23
CC1=C(C(=O)N2CCCCCC2)CC(CC(=O)NCCN2CCOCC2)C(=O)N1Cc1ccccc1 (centres undefined)	-2	-4	-3	0	-13	-19
COc1ccc(CC(=O)NNS(=O)(=O)c2ccc([N+](=O)[O-])cc2)cc1OC	6	-4	-4	-1	7	0
Cc1ccccc1C(=O)Nc1cccc(NC(=S)NC(=O)c2cccs2)c1	1	-2	14	2	3	-3
CCc1[nH]nc(C(=O)N2CCCC(C(=O)c3cccc(C(F)(F)F)c3)C2)c1C (centres undefined)	-8	1	5	15*	-11	2
CCOCCCn1c(SCC(=O)Nc2ccc(NC(C)=O)cc2)nc2ccccc2c1=O	2	-2	12	0	-2	-18
CN(C)c1ccc(CNC(=O)/C=C/[C@H]2O[C@@H](n3ccc(=O)[nH]c3=O)[C@H](O)[C@@H]2O)cc1	2	-3	15	1	-18	-14
Cc1nc2c(OCc3cccc(Cl)c3)cccn2c1N(C)Cc1cccs1	-13	-4	-1	2	-1	34*
CC[n+]1ccccc1/C=C/c1ccc(N(C)C)cc1	7	-6	19	3	3	-6
COc1cc2c(-c3ccc4[nH]ccc4c3)c(-c3ccc(C#N)cc3)oc(=O)c2cc1OC	-16	-9	-10	0	-1	19
S=C(Nc1ccc(Oc2ccccc2)cc1)N(CCCN1CCOCC1)Cc1ccccn1	-7	-7	5	1	-10	9
Cc1cc(NC(=O)CSc2nnc(-c3cccc(Cl)c3)o2)no1	4	0	-16	1	12	-3
O=C(/C=C/c1cccc(Cl)c1)N1CCC(Cc2ccccc2)CC1	-10	-2	-12	1	25*	17
CC(C)N(Cc1ccccc1)C(=O)CN1C(=O)COc2ccc(S(=O)(=O)N3CCCCCC3)cc21	-2	6	38	16*	-30	9
Cc1ccc(F)c(S(=O)(=O)NC(=O)C2(C)CCN2C(=O)Cc2cccc3ccccc23)c1 (centres undefined)	8	-3	14	0	-7	-11
O=C(Nc1ccc2nc([C@@H]3O[C@H](CO)[C@@H](O)[C@H](O)[C@H]3O)[nH]c2c1)NC(c1ccccc1)c1ccccc1	-6	-1	-7	0	2	8
COc1cc(/C=C2\C(=O)N(c3cccc(C(=O)O)c3)N=C2C)ccc1OCc1ccccc1	3	-3	-10	0	-1	-8
COc1ccc(S(=O)(=O)N2CCOCC2)cc1NC(=O)CO/N=C/c1ccccc1OC(F)F	13	-8	21	15*	1	-11
CC(C)CC1Nc2ncnc(N3CCN(c4ccccn4)CC3)c2N(Cc2ccccc2)C1=O (centres undefined)	-30	-12	-7	0	-13	38*!
CCN(CCO)Cc1csc2c(Br)cccc12	23*	-4	18	1	-16	-41
Cn1ncc(Cl)c(Oc2ccc(Cl)cc2)c1=O	-4	-10	17	0	-4	3
COc1cc(C2=NOC(C(=O)NCc3cccs3)C2)cc(OC)c1OC (centres undefined)	4	1	-11	2	0	-4
CCN(CC)c1ccc2nc3ccccc3[n+](CC)c2c1	-30	-10	16	0	-12	69*
CCC(=O)N(Cc1cc(=O)[nH]c2ccccc12)c1cccc(C)c1	-21	-5	12	1	-8	65*
